Measurements as given in PubChem BioAssay (Tox21).
Results filed as inconclusive are left out. Where a structure was tested more than once in an assay, its records may differ in their call. Activity calls are given as the source filed them. Unless noted, the call rests on the fitted dose curve; in most records, active means well fitted curve in the direction sought with a large enough effect in the repeat runs; inconclusive means weak or mixed curves; inactive means no such curve, though single readings can be large; an effect the other way counts as inactive or inconclusive.

Legend:
[1] = qHTS assay to identify small molecule antagonists of the vitamin D receptor (VDR) signaling pathway - cell viability counter screen (AID 743225); further: on the % scale 0 is the no-effect control and ±100 the full control effect; nearly all actives have a fitted effect of over 50% in size
How it was run: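 HEK293T VDR-bla; cpd + 1a,25-(OH)2D3 3 nM final, 16 h 37C/5% CO2; B/G FRET substrate 2 h RT; then CellTiter-Glo 30 min RT, luminescence.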

[2] = qHTS assay to identify small molecule agonists of the NFkB signaling pathway (AID 1159509; active means well fitted curve in the direction sought with a large enough effect in the signal ratio in the repeat runs, not every such curve was filed as active; the % refers to the signal ratio; further: series mostly up to about 61 µM; on the % scale 0 is the no-effect control and ±100 the full control effect)
How it was run: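 NFkB-bla ME-180 cells with a beta-lactamase reporter under an NF-kB response element were plated overnight, treated with compounds in DMSO for 5 hr at 37 C, then loaded with FRET substrate for 1.5 hr at room temperature.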

[3] = qHTS assay to identify small molecule agonists of the NFkB signaling pathway - cell viability counter screen (AID 1159515; calls by dose curve; further: series mostly up to about 61 µM; on the % scale 0 is the no-effect control and ±100 the full control effect; nearly all actives have a fitted effect of over 55% in size)
How it was run: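 Viability in NFkB-bla ME-180 cells was measured by CellTiter-Glo luminescence, 30 min room temperature, in wells already treated 5 hr with compounds and read for reporter FRET.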

[4] = qHTS assay to identify small molecule agonists of the endoplasmic reticulum stress response signaling pathway (AID 1159516; active means well fitted activation curve with a large enough effect in the signal ratio in the repeat runs, not every such curve was filed as active; the % refers to the signal ratio; further: on the % scale 0 is the no-effect control and ±100 the full control effect)
How it was run: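 ER stress element reporter (bla) in HeLa. 1,500 cells/well, overnight attachment; 5 hr compound; 2 hr RT substrate; dual-emission fluorescence.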

[5] = qHTS assay to identify small molecule agonists of the endoplasmic reticulum stress response signaling pathway - cell viability counter screen (AID 1159517; calls by dose curve;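 further: HeLa cells carrying an ER stress response element beta-lactamase reporter; series mostly up to about 61 µM; on the % scale 0 is the no-effect control and ±100 the full control effect; nearly all actives have a fitted effect of over 50% in size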)
How it was run: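 Cells, HeLa ESRE-bla; density, 1,500/well; dosing, 5 hr at 37 C, 5% CO2; readout, CellTiter-Glo luminescence after 30 min RT.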

[6] = qHTS assay to identify small molecule antagonists of the retinoid-related orphan receptor gamma (ROR-gamma) signaling pathway - cell viability counter screen (AID 1159520); further: on the % scale 0 is the no-effect control and ±100 the full control effect; nearly all actives have a fitted effect of over 50% in size
How it was run: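 Cytotoxicity was read from cellular ATP (CellTiter-Glo luminescence) after 16 hr at 37 C with 1 uM doxycycline induction. The inducer was added 2 hr after compound transfer to Tet-on ROR gamma CHO cells.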

[7] = molecular target: Nuclear receptor ROR-gamma (Homo sapiens) (UniProt P51449); experiment: qHTS assay to identify small molecule antagonists of the retinoid-related orphan receptor gamma (ROR-gamma) signaling pathway (AID 1159521; further: nearly all actives have a fitted effect of over 50% in size; further: potency means the concentration at half of the fitted maximal effect)
How it was run: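 Cells were plated, rested 4 h at 37 C, exposed to compounds for 2 h, then given 1 uM final doxycycline hyclate to induce RORγ expression. After 16 h, ONE-Glo luminescence from the ROR response element reporter was measured.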

[8] = qHTS assay to identify small molecule agonists of the AP-1 signaling pathway - cell viability counter screen (AID 1159525; calls by dose curve; further: nearly all actives have a fitted effect of over 55% in size)
How it was run: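 Luminescent ATP readout (Cell Titer Glo, 30 min RT), normalised to DMSO and tetra n-octyl ammonium bromide controls. Cells were ME-180 AP-1-bla in 0.5% dialyzed FBS Opti-MEM, with a 5 h, 37 °C compound exposure.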

[9] = qHTS assay to identify small molecule agonists of the AP-1 signaling pathway (AID 1159526; calls by dose curve; further: on the % scale 0 is the no-effect control and ±100 the full control effect)
[10] = molecular target: Retinoic acid receptor RXR-alpha (Homo sapiens) (UniProt P19793); experiment: qHTS assay to identify small molecule agonists of the RXR signaling pathway (AID 1159527; calls by dose curve; further: nearly all actives have a fitted effect of over 35% in size; further: potency means the concentration at half of the fitted maximal effect)
Retinoic acid receptor RXR-alpha (Homo sapiens), sequence (P19793 whole entry, looked up): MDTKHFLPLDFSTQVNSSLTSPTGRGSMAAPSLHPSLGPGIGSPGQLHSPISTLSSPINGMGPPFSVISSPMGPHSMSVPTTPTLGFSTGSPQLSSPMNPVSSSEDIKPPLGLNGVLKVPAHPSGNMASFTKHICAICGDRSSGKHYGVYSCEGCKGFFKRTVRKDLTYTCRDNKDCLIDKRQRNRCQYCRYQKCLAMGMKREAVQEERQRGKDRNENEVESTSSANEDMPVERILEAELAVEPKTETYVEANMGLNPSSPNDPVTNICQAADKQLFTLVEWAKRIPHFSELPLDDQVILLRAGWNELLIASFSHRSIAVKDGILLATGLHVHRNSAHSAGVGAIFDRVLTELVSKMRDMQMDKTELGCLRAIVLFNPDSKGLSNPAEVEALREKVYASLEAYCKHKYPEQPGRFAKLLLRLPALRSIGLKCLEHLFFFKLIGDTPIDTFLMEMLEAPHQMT
How it was run: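 Cells plated at 2,000/well, rested 5 hr at 37 C, pin-dosed with DMSO compound solutions, incubated 16 hr, then loaded with B/G FRET substrate for 2 hr at RT before dual-emission fluorescence reading.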

[11] = qHTS assay to identify small molecule agonists of the RXR signaling pathway - cell viability counter screen (AID 1159529); further: nearly all actives have a fitted effect of over 50% in size; further: potency means the concentration at half of the fitted maximal effect
How it was run: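 Steps: seed RXR-alpha-UAS-bla HEK 293T cells in assay medium containing 2% charcoal-stripped FBS; incubate 5 hr; add compounds in DMSO; incubate 16 hr at 37 C; after the bla read, add CellTiter-Glo and read luminescence at 30 min.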

[12] = qHTS assay to identify small molecule antagonists of the retinoid acid receptor (RAR) signaling pathway - cell viability counter screen (AID 1159551); further: on the % scale 0 is the no-effect control and ±100 the full control effect; nearly all actives have a fitted effect of over 35% in size
How it was run: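 Following overnight attachment, C3RL4 reporter cells received DMSO-dissolved compounds and then retinol (1 uM final). Six hours later at 37 C, ATP content was measured by CellTiter-Glo luminescence.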

[13] = qHTS assay to identify small molecule antagonists of the retinoic acid receptor (RAR) signaling pathway (AID 1159552)
How it was run: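 Retinol at 1 uM final stimulated RARE-luciferase expression in C3RL4 cells exposed to test compounds for 6 hr at 37 C. Reduced luminescence, read 30 min after detection reagent, indicated pathway antagonism.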

[14] = qHTS assay to identify small molecule agonists of the retinoic acid receptor (RAR) signaling pathway (AID 1159553); further: on the % scale 0 is the no-effect control and ±100 the full control effect
How it was run: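 Cell line C3RL4, RARE luciferase reporter. Treatment: compounds in DMSO, 6 hr, 37 C, 5% CO2, after overnight plating. Detection: luminescence, 30 min RT after reagent.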

CCN[C@H](C)Cc1cccc(C(F)(F)F)c1
inactive: Potency [1] | outcome [2] | outcome [3] | outcome [4] | Potency [5] | Potency [6] | Potency [7] | Potency [8] | outcome [9] | Potency [10] | Potency [11] | Potency [12] | Potency [13]

CCCCCCC(=O)CCCCCC/C=C/C[C@@H](O)[C@H](O)[C@@](N)(CO)C(=O)O
inactive: Potency [1] | outcome [2] | outcome [3] | outcome [4] | Potency [5] | activity, negative = cytotoxicity [6] 4.11% [at 19 µM] | activity change, negative = inhibition [7] -12.3% [at 19 µM] | viability change, negative = cytotoxic [8] -3.45% [at 15.8 µM] | activation [9] -2.3% [at 15.8 µM] | activation [10] 1.63% [at 15.8 µM] | activity change, negative = cytotoxicity [11] 2.42% [at 15.8 µM] | activity change, negative = cytotoxicity [12] 2.99% [at 19 µM] | activity, negative = inhibition [13] 6.01% [at 19 µM]

C[N+]1(C)CCCCC1
inactive: outcome [2] | outcome [3] | outcome [4] | Potency [5] | Potency [6] | Potency [7] | Potency [8] | outcome [9] | Potency [11] | Potency [12] | Potency [14]
active: Potency [10] 6.09 µM

O=c1[nH]c2ccccc2n1C1CCNCC1
inactive: Potency [1] | outcome [2] | outcome [3] | outcome [4] | Potency [5] | Potency [6] | Potency [7] | Potency [8] | outcome [9] | Potency [10] | Potency [11] | Potency [12] | Potency [13]

C=CC1(C)OC(=O)N(c2cc(Cl)cc(Cl)c2)C1=O (configuration not stated)
inactive: Potency [1] | outcome [2] | outcome [3] | outcome [4] | Potency [5] | Potency [6] | Potency [8] | outcome [9] | Potency [12]
34.5 µM (active) and inactive: Potency [11]
43 µM (active) and inactive: Potency [7]

CC1N=C(N)OC1c1ccccc1 (configuration not stated)
inactive: Potency [1] | outcome [2] | outcome [3] | outcome [4] | Potency [5] | Potency [6] | Potency [7] | Potency [8] | outcome [9] | Potency [10] | Potency [11] | Potency [12] | Potency [13]

Nc1c(Cl)c(F)nc(OCC(=O)O)c1Cl
inactive: Potency [1] | outcome [2] | outcome [3] | outcome [4] | Potency [5] | Potency [6] | Potency [7] | Potency [8] | outcome [9] | Potency [10] | Potency [11] | Potency [12] | Potency [13]

CC(C)C(C)(N)C#N (configuration not stated)
inactive: Potency [1] | outcome [2] | outcome [3] | outcome [4] | Potency [5] | Potency [6] | Potency [7] | Potency [8] | outcome [9] | Potency [10] | Potency [11] | Potency [12] | Potency [13]

C/C(=N\NC(=O)Nc1cc(F)cc(F)c1)c1ncccc1C(=O)O
inactive: Potency [1] | outcome [2] | outcome [3] | outcome [4] | Potency [5] | Potency [6] | Potency [7] | Potency [8] | outcome [9] | Potency [10] | Potency [11] | Potency [12]

ClCCCCl
inactive: Potency [1] | outcome [2] | outcome [3] | outcome [4] | Potency [5] | Potency [6] | Potency [7] | Potency [8] | outcome [9] | Potency [10] | Potency [11] | Potency [12] | Potency [13]

CC(O)CCl (configuration not stated)
inactive: Potency [1] | outcome [2] | outcome [3] | outcome [4] | Potency [5] | Potency [6] | Potency [7] | Potency [8] | outcome [9] | Potency [10] | Potency [11] | Potency [12] | Potency [13]

CC(=NC#N)N(C)Cc1ccc(Cl)nc1
inactive: Potency [1] | outcome [2] | outcome [3] | outcome [4] | Potency [5] | Potency [6] | Potency [7] | Potency [8] | outcome [9] | Potency [10] | Potency [11] | Potency [12] | Potency [13]
